Most compounds without a hit are left out; they make up all but 3.4% or so of the library.
FBW7 activator: FBW7 E3 ligase activators, primary screen, biochemical, AlphaScreen, human. F-box/WD repeat-containing protein 7 (Homo sapiens), Q969H0. AlphaScreen FBW7–phospho-cyclin E peptide binding, activator screen. normalized activity (activation), % at 26.1 µM. 650,000 tested, 0.13% active; in the data active = normalized activity above about 1.9%;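 note: purified mutant Fbw7 with reduced substrate affinity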
GPR151 activ: activators of human GPR151, primary screen, cell-based, PathHunter beta-arrestin, luminescence; G-protein coupled receptor 151 (Homo sapiens), Q8TDV0; PathHunter beta-arrestin GPR151 cells; activation, % at 11.2 µM; 650,000 tested, 1% active; in the data active = activation above about 4.9%;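 note: 0% = median of compound wells and 100% = cells with positive control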
Target sequence (Q8TDV0 whole entry, looked up): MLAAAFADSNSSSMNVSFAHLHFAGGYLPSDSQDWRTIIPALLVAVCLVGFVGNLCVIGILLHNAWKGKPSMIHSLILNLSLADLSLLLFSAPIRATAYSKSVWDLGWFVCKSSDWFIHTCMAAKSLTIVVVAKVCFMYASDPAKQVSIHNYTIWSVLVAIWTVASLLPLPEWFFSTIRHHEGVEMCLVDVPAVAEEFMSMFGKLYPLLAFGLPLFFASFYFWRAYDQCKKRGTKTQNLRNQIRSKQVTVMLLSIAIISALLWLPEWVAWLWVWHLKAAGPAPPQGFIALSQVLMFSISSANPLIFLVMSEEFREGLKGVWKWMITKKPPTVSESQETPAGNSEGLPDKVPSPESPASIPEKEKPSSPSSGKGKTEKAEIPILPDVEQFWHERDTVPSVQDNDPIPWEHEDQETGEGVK
MITF inh: MITF inhibitors, primary screen, biochemical, AlphaScreen, human. Microphthalmia-associated transcription factor (Homo sapiens), O75030. AlphaScreen MITF homodimerization, bead proximity signal. inhibition, % at 2.6 µM. 650,000 tested, 0.91% active. AID 1259374, 2018; in the data active = inhibition above about 50%;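 note: 0% = vehicle wells with protein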
TEAD-YAP inh: TEAD-YAP interaction inhibition, primary screen, TEAD-YAP interaction inhibitor project, luminescence, HEK-TIYL cells | TEAD-Gal4/YAP UAS-luciferase luminescence | inhibition, % at 9.12 µM | AID 1259422, 2018 | 640,000 tested, 1.4% active; in the data active = inhibition above about 32%;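 note: 0% = median of test compound wells and 100% = reference inhibitor wells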
GPR151 confirm: GPR151 activators, triplicate retest, confirmation, cell-based, PathHunter beta-arrestin, luminescence; 6,700 tested, under 10 active; AID 1508609, 2020; activation, % at 11.2 µM; GPR151 PathHunter beta-arrestin cells, 90 min; % of EA-reagent control over plate median; shares compounds with GPR151 activ;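 active = mean percent activation across replicates above the confirmation screen cutoff of 4.91%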
GPR119 ag: GPR119 activators in beta-arrestin cells, counter-screen for GPR151 activator project, cell-based, PathHunter beta-arrestin, luminescence, triplicate | shares compounds with GPR151 activ | 6,700 tested, 0.3% active | AID 1508611, 2020 | activation, % at 11.2 µM | 90 min; 0 = compound-well median, 100 = enzyme-acceptor control;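 active = mean percent activation in the counterscreen above 29.09%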;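 note: counterscreen on off-target GPR119 to flag nonselective hits from the GPR151 activator screen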
* = called active by the depositor; / = no result given; ! = a repeat was not active.

SMILES | FBW7 activator | GPR151 activ | MITF inh | TEAD-YAP inh | GPR151 confirm | GPR119 ag
CNC(=O)CNc1nc(-c2ccccn2)nc2scc(-c3ccccc3)c12 | / | -2 | / | / | / | /
COc1ccc2sc(C)[n+](CC(=O)O)c2c1 | 0 | 0 | 2 | 2 | / | /
Clc1ccc(Cn2cc(/C=N/n3cnnc3)c3ccccc32)cc1 | 0 | 6.2* | 1 | 10 | 0 | -2
Cc1cc(NC(=O)C(N)=O)ccc1Br | 0 | 5.0* | 3 | 4 | 0 | 4
CCOc1ccc(/C=N/NC(=O)c2ccc(F)cc2)cc1 | 0 | -2 | 13 | -34 | / | /
O=C1OC(c2ccc(F)cc2)=N/C1=C\c1ccc(-c2ccc(I)cc2)o1 | 0 | 6.0* | -1 | -1 | 0 | -1
Cc1ccc([N+](=O)[O-])cc1-c1ccc(/C=C2/C(=O)NC(=O)N(Cc3ccco3)C2=O)o1 | 0 | 0 | 43 | -3 | / | /
CCOc1c(Cl)cc(CNCC(C)C)cc1OC | 0 | 6.2* | 1 | 11 | -1 | -14
CCOc1ccccc1N1CCN(Cc2cc(OC)c(O)c(OC)c2)CC1 | 0 | 1 | 27 | -2 | / | /
C=CCn1cnc2c(nnn2-c2ccc(OC)c(OC)c2)c1=O | 0 | 7.9* | -15 | 4 | 1 | 8
Cc1ccc(Nc2nc(N(C)C)nc3c2cnn3C)cc1C | 0 | 6.2* | 10 | -10 | 3 | 9
CN(C)CCC(=O)N1c2ccccc2Sc2ccc(Cl)cc21 | 0 | -1 | 5 | -12 | / | /
COc1cc(C2SCCS2)cc([N+](=O)[O-])c1OS(C)(=O)=O | 0 | -1 | 1 | 6 | / | /
O=c1c2c(nc3nc(-c4ccccc4)[nH]n13)CCCC2 | 0 | 5.7* | 4 | 9 | -1 | -8
CN1C(=O)CC(Nc2ccc(N(C)C)cc2)C1=O (stereo not given) | 0 | 7.3* | 29 | 9 | 0 | 8
CC(=O)N1c2ccc(S(=O)(=O)N3CCCC3C(=O)Nc3cccc(C)n3)cc2CC1C (stereo not given) | 0 | 1 | 6 | 7 | / | /
CCN(CC)C(=O)c1sc(NC(=O)c2ccc(F)cc2)c(C(=O)OC)c1C | 0 | 5.1* | -8 | 1 | 0 | -8
Cc1cc(NC(=O)c2cc3ccccc3oc2=O)n(-c2nc3ccccc3[nH]2)n1 | 0 | 8.1* | -6 | 9 | 0 | 5
O=C(Nc1cccc(Cl)c1)c1ccc(F)c(S(=O)(=O)N2CCc3ccccc3C2)c1 | 0 | 5.4* | 0 | -8 | 1 | 7
O=C(NCCc1ccccc1)c1cc2nc(-c3ccccc3)cc(-c3ccccc3)n2n1 | 0 | -1 | -4 | 1 | / | /
Oc1ccc(Br)c2ccc(/C=C/c3ccccc3)nc12 | 0 | 0 | 13 | -23 | / | /
CCOc1cccc2cc(-c3csc(Nc4ccccc4C(F)(F)F)n3)c(=O)oc12 | 0 | 8.1* | 10 | -5 | 0 | 4
COc1cccc2c1OCCCN(C1CCC(=O)N(Cc3cccc(C)c3)CC1)C2 (stereo not given) | 0 | 1 | -17 | -2 | / | /
COC(=O)CC1(O)c2ccccc2C(=O)N1Cc1ccccc1 (stereo not given) | 0 | 1 | 12 | 7 | / | /
Cc1ccc(-c2nc3ccccc3s2)cc1NC(=O)c1cccc(I)c1 | 0 | 1 | 8 | 2 | / | /
SMILES | FBW7 activator | GPR151 activ | MITF inh | TEAD-YAP inh | GPR151 confirm | GPR119 ag
CC(C)(C)P(=NC(=S)Nc1ccccc1)(N1CCOCC1)N1CCOCC1 | 0 | -2 | 0 | 2 | / | /
O=C(/C=C/c1ccccc1)Nc1ccc(C(=O)N2CCOCC2)cc1 | 0 | 1 | -7 | -16 | / | /
CCOC(=O)c1oc2ccccc2c1NC(=O)C1COc2ccccc2O1 (stereo not given) | 0 | 5.5* | 0 | 10 | 0 | 3
CCOC(=O)N1CCN(c2c(NCc3cccnc3)c(=O)c2=O)CC1 | 0 | -1 | -6 | 3 | / | /
CCSc1nc2c(c(=O)n(C)c(=O)n2C)n1Cc1c(F)cccc1Cl | 0 | 5.2* | 22 | 4 | 0 | -1
CCC(C)NC(=O)[C@H]1C[C@@H](c2ccco2)NS(=O)(=O)N1C (stereo not given in full) | 0 | -1 | -4 | -13 | / | /
CN(C)c1ncnc2c1C(c1ccc([N+](=O)[O-])cc1)c1c(ncnc1N(C)C)O2 | 0 | 6.2* | 8 | -7 | 0 | -6
CCOC(=O)Cc1csc(NC(=O)CSc2nc(C)cc(C)n2)n1 | 0 | 5.6* | -2 | -3 | 0 | -1
CCC(=O)c1ccc(OCC(O)CN2CCN(c3ccccc3OC)CC2)cc1 (stereo not given) | 0 | 2 | -1 | 4 | / | /
FC(F)Oc1ccccc1C1=CC(c2ccc(Br)cc2)n2nnnc2N1 (stereo not given) | 0 | 0 | 8 | 2 | / | /
CCN(CC)C(=O)N1CCN(c2nc(C)cc(=O)[nH]2)CC1 | 0 | 2 | 1 | 2 | / | /
COc1cc(S(=O)(=O)N(Cc2cccs2)C2CCCC2)ccc1-n1cnnn1 | 0 | 1 | -1 | -6 | / | /
CCn1c(=O)n(-c2ccccc2C)c(=O)c2c3c(sc21)CN(C(C)=O)CC3 | 0 | 9.0* | 0 | -5 | -1 | -10
Cc1cc(C)nc(-n2nc(C)c(C(O)(CC(=O)C(F)(F)F)C(F)(F)F)c2N)n1 (stereo not given) | 0 | 11* | 0 | -8 | 0 | -3
COC(=O)Nc1cc([N+](=O)[O-])cc([N+](=O)[O-])c1SCCO | 0 | 0 | 11 | 9 | / | /
CCOc1ccc(/C=C2\Oc3c(ccc(O)c3CN(C)C)C2=O)cc1 | 0 | 2 | 13 | 19 | / | /
COc1ccc(-c2noc(CC(=O)Nc3ccc(C(C)C)cc3)n2)cc1 | 0 | 6.0* | 2 | -6 | 1 | 2
COCCNC(=O)/C(C#N)=C/C=C/c1ccccc1 | 0 | 6.0* | 6 | -14 | 3 | 0
COc1ccc2oc(=O)c(N(C)S(=O)(=O)c3ccc(C)cc3)cc2c1 | 0 | 5.1* | 15 | 2 | -1 | -2
Cc1nc2c(c(=O)[nH]1)CCN(Cc1ccc3ncccc3c1)C2 | 0 | 6.5* | 5 | 0 | 0 | -2
CCOc1cc(/C=C(\C(=O)O)c2ccccc2)ccc1O | 0 | 0 | -1 | 0 | / | /
